Screens: PubChem BioAssay, several laboratories
Compounds with a hit are over-represented: about 32% of the library has one in this group of screens.
CYP2C9 inh: blockers of cytochrome P450 2C9 activity – biochemical, luminescence, ADME assay, primary screen; 96,000 compounds, 20% hits; inhibition, % at 5 µM; CYP2C9 Supersomes, luciferin-H conversion;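 active = blocking of liver enzyme CYP2C9 beyond about 50% at 5 µM, limit read from the data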
CYP2C19 inh: blockers of cytochrome P450 2C19 activity – biochemical, luminescence, ADME assay, primary screen; inhibition, % at 5 µM; AID 778, 2007; CYP2C19 Supersomes, luciferin-H EGE luminescence, 30 min; 96,000 compounds, 21% hits; P33261;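 active = CYP2C19 inhibition above a set limit at 5 µM in the primary screen, cut at about 50% in these data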
Target sequence (P33261 whole entry, looked up): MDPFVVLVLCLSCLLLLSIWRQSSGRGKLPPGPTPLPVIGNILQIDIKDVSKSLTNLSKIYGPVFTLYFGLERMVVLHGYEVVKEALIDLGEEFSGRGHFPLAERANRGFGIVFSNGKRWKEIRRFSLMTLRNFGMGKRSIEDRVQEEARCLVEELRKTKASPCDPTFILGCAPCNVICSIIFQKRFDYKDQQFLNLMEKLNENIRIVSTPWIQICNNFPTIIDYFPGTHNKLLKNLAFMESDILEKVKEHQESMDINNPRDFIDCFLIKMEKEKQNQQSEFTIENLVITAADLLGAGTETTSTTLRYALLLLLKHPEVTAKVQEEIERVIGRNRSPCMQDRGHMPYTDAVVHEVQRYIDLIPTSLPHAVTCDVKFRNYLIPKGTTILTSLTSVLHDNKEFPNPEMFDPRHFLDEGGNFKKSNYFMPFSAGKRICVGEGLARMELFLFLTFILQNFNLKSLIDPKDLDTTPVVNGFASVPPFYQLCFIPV
PostGolgi ctrl: growth inhibition of yeast control strain, primary screen, counter-screen for post-Golgi transport modulator project. 98,000 compounds, 5% hits. inhibition, % at 10 µM. efflux-deficient yeast background strain, growth absorbance A615, 16 h. AID 738, 2007
CYP2C19 act: human CYP2C19 activators, primary screen, biochemical, luminescence; 96,000 tested, under 10 active; recombinant CYP2C19, luciferin-H EGE luminescence; hits give high values; 0 = fully inhibited enzyme, 1 = untreated enzyme; Cytochrome P450 2C19 (Homo sapiens), P33261; activation factor at 5 µM;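 active = activation factor of at least 2 at 5 µM in the primary screen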
CYP2C9 act: human CYP2C9 activators, primary screen, biochemical, luminescence | Cytochrome P450 2C9 (Homo sapiens), P11712 | recombinant CYP2C9, luciferin-H conversion; hits give high values; factor 1 = untreated enzyme, 0 = blocked | activation factor at 5 µM | 96,000 compounds, 1.4% hits;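 active = activation factor of 2 or more for CYP2C9 at a 5 µM dose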
PostGolgi yeast: phenotypic screen on post-Golgi transport, primary screen; post-Golgi transport phenotypic cell assay; inhibition, % at 10 µM; 98,000 compounds, 0.9% hits;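 also: yeast cells grown in 1536-well plates; yeast grown about 18 h at 30C before absorbance read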
Each line names hits and unclear results; the compound was inactive in the other large screens. Rule as the data show it, unless noted: active = inhibition above about 30%; inactive = the rest.

OCCN(CCO)c1ncnc2c1sc1nc(N3CCOCC3)c3c(c12)CCCC3	CYP2C9 inh 89, CYP2C19 inh 81
COCCN(CCOC)C(=O)c1c[nH]c2ccc(S(=O)(=O)N(C)c3ccc(F)cc3)cc2c1=O	none
O=C(Cn1c(-c2cscn2)nc2ccccc21)Nc1ccccc1F	none
CC(=O)Nc1cc(-c2nn(CC(=O)N3CCCCC3)c(=O)c3ccccc23)ccc1N1CCOCC1	none
O=C(CCN1CCN(c2ccc(F)cc2)CC1)Nc1ccc(F)cc1	none
C#CC[N+](C)(C)C(C#Cc1ccccc1)CC=C (stereo not drawn)	none
C=CCOC(=O)C1=C(C)NC(=O)NC1/C=C/c1ccccc1 (stereo not drawn)	none
CCOc1ccc(S(=O)(=O)NCc2ccco2)c2ccccc12	CYP2C19 inh 63.6
CN(c1cc(=O)n2ccccc2n1)C1CCCCC1	none
C=CCOc1cccc(C2C(C(=O)c3ccc(C)o3)=C(O)C(=O)N2c2nccs2)c1 (stereo not drawn)	none
CCn1c(SCC(=O)Nc2sc(C)c(C)c2C#N)nnc1C(C)C	CYP2C9 inh 91, CYP2C19 inh 98
O=C(Nc1ccc(CN2CCOCC2)cc1)c1ccc(-c2cc(Cl)ccc2Cl)o1	CYP2C9 inh 65.1, CYP2C19 inh 54.6, PostGolgi ctrl 64.6, PostGolgi yeast 73.3
CCOC(=O)N1CCN(CCC(=O)Nc2ccc(C)cc2)CC1	none
COc1ccc(NC(=O)N[C@@H](CCSC)C(=O)O)cc1Cl	none
CC1(C)Cc2c(C#N)c(SCC(=O)c3ccccc3)nc(N3CCOCC3)c2CS1	CYP2C9 inh 98, CYP2C19 inh 81
CCCCOC(=O)NC(NCC(O)c1ccccc1)(C(F)(F)F)C(F)(F)F (stereo not drawn)	CYP2C9 inh 78, CYP2C19 inh 91
Cc1ccc(CN(c2ccc(C(=O)Nc3cccnc3)cc2)S(C)(=O)=O)cc1	CYP2C9 inh 74, CYP2C19 inh 91
COc1ccc(CN2C(=O)NC3(CCCCCC3)C2=O)cc1F	CYP2C19 inh 88 (no result: PostGolgi ctrl, PostGolgi yeast)
Cn1nc(-c2ccc(OCC(=O)Nc3cccnc3)cc2)c2ccccc2c1=O	CYP2C9 inh 70.9
Brc1ccc(CN2CCSCC2)cc1	CYP2C19 inh 58.9
N#CC(c1ccc(Cl)nn1)c1ccccc1Cl (stereo not drawn)	none
COc1ccc(C)cc1-n1c(N)c(C#N)c(C#N)c1-c1ccc(OC)c(OC)c1OC	CYP2C9 inh 50
CCOC(=O)c1c(C)cccc1OCC(N)=O	none (no result: CYP2C9 inh, CYP2C19 inh, CYP2C19 act, CYP2C9 act)
COc1cc(CNn2cn[nH]c2=S)cc(Cl)c1OCc1ccccc1	CYP2C19 inh 82
O=c1c(=NNc2ccccc2Cl)c(=O)c2ccccc12	CYP2C19 inh 60
CC(=O)Nc1nc(C)c(-c2csc(Nc3ccc(O)cc3)n2)s1	CYP2C9 inh 76
Cc1ccc(N2CC(C(=O)NCCCn3ccnc3)CC2=O)cc1 (stereo not drawn)	CYP2C9 inh 76.1, CYP2C19 inh 85.2
COc1cccc(NC(=O)c2ccc(NC(C)=O)cc2)c1	none
COc1cc(NC(=O)C2COc3ccccc3O2)c(OC)cc1Cl (stereo not drawn)	CYP2C9 inh 84.0, CYP2C19 inh 86.0
COc1ccccc1C(=O)Oc1ccc(C(C)C)cc1	PostGolgi ctrl 39.0
Cc1cc(NC(=O)c2cccc(COc3ccc(Br)cc3)c2)no1	none
CCn1cc(C(=O)Nc2ccc(-n3cnnn3)c(OC)c2)c(=O)c2ccc(C)nc21	none
COc1ccc(N2CCN(C(=O)c3c(-c4ccccc4)noc3C)CC2)cc1	none (no result: CYP2C9 inh, CYP2C19 inh, CYP2C19 act, CYP2C9 act)
CCOC(=O)c1cnc(SC)nc1Oc1cccc(NC(=O)c2cccc(Cl)c2Cl)c1	CYP2C9 inh 74.5
Cc1ccc(CSCCNC(=O)c2ccc(N(C)S(=O)(=O)c3ccccc3)cc2)cc1	CYP2C9 inh 86
Cc1ccc(C(=O)COc2nc(C)cc(C)c2C#N)cc1	none
COc1ccc(CCNc2nc(N3CCOCC3)nc(N3CCOCC3)n2)cc1OC	none
CCOCCOC(=O)c1[nH]c2c(c1C)C(=O)CC(c1ccc(N(C)C)cc1)C2 (stereo not drawn)	CYP2C9 inh 85.2
COc1ccc(C(CNC(=O)c2ccc(S(=O)(=O)N3CCOCC3)cc2)N2CCCCC2)cc1 (stereo not drawn)	none (no result: CYP2C9 inh, CYP2C19 inh, CYP2C19 act, CYP2C9 act)
CCOC(=O)C1CCN(C(=O)CNS(=O)(=O)c2cccs2)CC1	none
CCOC(=O)CSc1ccc2nnc(-c3cccnc3)n2n1	none
Cc1c(C)n(C(=O)CN2CCN(c3ccccn3)CC2)c2ccccc12	none
Cc1ccc(CNC(=O)CS(=O)Cc2nc(-c3cccs3)oc2C)cc1 (stereo not drawn)	none
CC(C)CCNC(=O)CCS(=O)(=O)c1cccc2nonc12	CYP2C19 inh 55
Cc1ccc(NC(=O)CC2S/C(=N/c3nccs3)N(C)C2=O)cc1C (stereo not drawn)	CYP2C9 inh 78.7, CYP2C19 inh 85.7
COc1cccc(CNC(=O)CN(c2cc(C)cc(C)c2)S(=O)(=O)c2c(C)noc2C)c1	CYP2C9 inh 58, CYP2C19 inh 55
O=C(CCCc1nc(-c2ccccc2)no1)Nc1cccnc1	none
CCC(=O)c1ccc(N2CCN(C(=O)c3ccc(Br)cc3)CC2)c(F)c1	PostGolgi yeast 61.5
CCc1ccc(N(C(=O)c2csnn2)C(C(=O)NC(C)(C)C)c2ccncc2)cc1 (stereo not drawn)	PostGolgi yeast 35.0
COc1ccc(CCNC(=O)C2CCN(S(=O)(=O)c3cccc4nonc34)CC2)cc1OC	none
Cc1cc(C)cc(NC(=O)c2cc(S(=O)(=O)NCc3ccco3)ccc2F)c1	none
N#Cc1c(N)nc2c(c1N)CC(=O)N2c1ccc(Cl)cc1	CYP2C19 inh 52
Cc1ccc(OCC(=O)N/N=C\c2cn(C)c3ccccc23)c([N+](=O)[O-])c1	none
C=CCn1c(Sc2nncn2C)nc2c1c(=O)[nH]c(=O)n2C	none (no result: CYP2C9 inh, CYP2C19 inh, CYP2C19 act, CYP2C9 act)
CCc1c(C)sc(NC(=O)Cn2nc(C(F)(F)F)c3c2CCCC3)c1C#N	none
COC(=O)CC(NS(=O)(=O)c1cccs1)c1ccccc1Cl (stereo not drawn)	CYP2C19 inh 94
O=C(C(c1ccccc1)c1ccccc1)N1CCN(Cc2ccc(Br)cc2)CC1	PostGolgi ctrl 51.0
Cc1ccc(S(=O)(=O)N2CCN(C(=O)Cc3ccccc3)CC2)cc1	CYP2C19 inh 64.2
O=C(N/N=C/c1ccc(Cl)cc1Cl)Nc1ccccc1	none
COc1ccc(N2C(=O)CSC23C(=O)N2c4c(cccc43)C(C)=CC2(C)C)cc1 (stereo not drawn)	CYP2C9 inh 80, CYP2C19 inh 98, PostGolgi ctrl 32
CC1Cc2cc(-c3csc(NC(=O)Cc4ccccc4)n3)ccc2N1S(C)(=O)=O (stereo not drawn)	CYP2C9 inh 58
Nc1ccc(C(=O)N/N=C\c2cc(N=Nc3cccc4ccccc34)ccc2O)cc1	none
CCSc1nc2ccccc2[nH]1	none
C=CCN1C(=NC(=O)CC)SC2CS(=O)(=O)CC21 (stereo not drawn)	none
